# Test results published in PubChem BioAssay (EPA / NIEHS).
# Where “and” joins values, the source holds several entries; their conditions need not be identical. Equal entries are not always repeated. Inconclusive results are not listed. Some structures have more than one record in an assay (separate samples or runs), and their calls can disagree. Calls of active or inactive are those of the source. Rule for the calls: active = hit-call score of the fitted dose curve at least 0.9, where 1 is the maximum; inconclusive = response in the unintended direction; inactive = score below 0.9.
# Biological target: Retinoic acid receptor RXR-alpha (Homo sapiens) (UniProt P19793)
# Sequence (P19793 whole entry, looked up): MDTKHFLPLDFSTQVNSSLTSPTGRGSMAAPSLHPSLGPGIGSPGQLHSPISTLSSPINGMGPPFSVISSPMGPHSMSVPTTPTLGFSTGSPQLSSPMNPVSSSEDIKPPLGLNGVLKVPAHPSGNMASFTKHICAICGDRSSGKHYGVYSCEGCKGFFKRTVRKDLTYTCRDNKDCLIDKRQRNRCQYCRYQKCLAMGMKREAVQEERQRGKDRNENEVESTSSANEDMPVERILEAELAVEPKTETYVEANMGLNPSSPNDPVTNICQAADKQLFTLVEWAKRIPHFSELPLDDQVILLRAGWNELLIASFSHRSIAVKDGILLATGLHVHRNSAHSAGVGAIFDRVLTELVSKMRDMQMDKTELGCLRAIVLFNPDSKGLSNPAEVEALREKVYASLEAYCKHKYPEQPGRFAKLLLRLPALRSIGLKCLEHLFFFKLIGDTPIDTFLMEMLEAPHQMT
# Assay: OT_NURR1_NURR1RXRa_0480: Odyssey Thera (OT) 8-hour HEK293T Protein Complementation Assay for Nurr1/retinoid X receptor (RXR) (AID 2283385)
# Procedure, shortened: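 Compounds are applied to HEK293T cells carrying Nurr1 and RXRα linked to reporter fragments. After 8 h, fluorescence intensity reports heterodimer formation, with DMSO as baseline.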
SMILES,AC50,outcome
CC(C)N(C(=O)SCC(Cl)=C(Cl)Cl)C(C)C,74.3 µM (active) and 85 µM (active),–
CCOP(=S)(Oc1cnc(C(C)(C)C)nc1)OC(C)C (centres undefined),73.2 µM (active),inactive
C#CCC1=C(C)C(OC(=O)C2C(C=C(C)C)C2(C)C)CC1=O (centres undefined),66.7 µM (active),inactive
CCCSP(=O)(OCC)SCCC,–,inactive
C[Si](Cn1cncn1)(c1ccc(F)cc1)c1ccc(F)cc1,–,inactive
CNC(=O)ON=C(C)SC,–,inactive
CNc1cnn(-c2cccc(C(F)(F)F)c2)c(=O)c1Cl,–,inactive
CCCCSP(=O)(SCCCC)SCCCC,68.9 µM (active),inactive
CCOC(=O)CC(SP(=O)(OC)OC)C(=O)OCC (centres undefined),–,inactive
CCCCOC(=O)[C@@H](C)Oc1ccc(Oc2ccc(C#N)cc2F)cc1,13.5 µM (active),inactive
CCCSP(=O)(OCC)Oc1ccc(Br)cc1Cl (centres undefined),44 µM (active),inactive
CON=C(C(=O)OC)c1ccccc1CON=C(C)c1cccc(C(F)(F)F)c1,17.4 µM (active),inactive
CCC(CC)Nc1c([N+](=O)[O-])cc(C)c(C)c1[N+](=O)[O-],–,inactive
CSc1nc(NC(C)C)nc(NC(C)C)n1,–,inactive
CNC(=O)ON=C(SC)C(=O)N(C)C,–,inactive
CCNc1nc(Cl)nc(NC(C)(C)C#N)n1,–,inactive
O=c1ccc(=O)[nH][nH]1,–,inactive
S=C1NCCN1,–,inactive

SMILES,AC50,outcome
CC(COc1ccc(Oc2ccccc2)cc1)Oc1ccccn1 (centres undefined),63.2 µM (active),inactive
CCOP(=S)(OCC)OC(Cl)C(Cl)(Cl)Cl (centres undefined),80.9 µM (active),inactive
COc1cccc(C(=O)NN(C(=O)c2cc(C)cc(C)c2)C(C)(C)C)c1C,–,inactive
CCc1cccc(C)c1N(C(=O)CCl)C(C)COC (centres undefined),–,inactive
CN(C)C(=O)Nc1cccc(C(F)(F)F)c1,–,inactive
CCCCN(CC)c1c([N+](=O)[O-])cc(C(F)(F)F)cc1[N+](=O)[O-],–,inactive
CCOP(=S)(OCC)Oc1ccc([N+](=O)[O-])cc1,–,inactive
C=C(C)[C@H]1Cc2c(ccc3c2O[C@@H]2COc4cc(OC)c(OC)cc4[C@@H]2C3=O)O1,16 µM (active) and 12.6 µM (active),–
CCOP(=O)(NC(C)C)Oc1ccc(SC)c(C)c1 (centres undefined),–,inactive
COc1ccc(C(=CC(=O)N2CCOCC2)c2ccc(Cl)cc2)cc1OC,–,inactive
CC1(C(=O)Nc2ccc(O)c(Cl)c2Cl)CCCCC1,–,inactive
C[N+]1(C)CCCCC1,–,inactive
CN(C)NC(=O)CCC(=O)O,–,inactive
CN(C)[C@@H]1C(=O)C(C(N)=O)=C(O)[C@@]2(O)C(=O)C3=C(O)c4c(O)cccc4[C@@](C)(O)[C@H]3[C@H](O)[C@@H]12,50 µM (active),inactive
Cc1ccn2nc(S(=O)(=O)Nc3c(F)cccc3F)nc2n1,–,inactive
CCOC(=O)COc1cc(-c2nn(C)c(OC(F)F)c2Cl)c(F)cc1Cl,–,inactive
COP(=O)(NC(C)=O)SC (centres undefined),–,inactive
